# From PubChem BioAssay (NCATS)
# Results filed as inconclusive are left out. Active and inactive are the calls of the source. Unless noted, calls follow the shape of the dose curve; as a rule, active = well fitted curve in either direction with a large enough effect (not every such curve was filed as active); inconclusive = small, poorly fitted or top-dose-only effect, or another doubt; inactive = flat fitted curve, though single readings scatter.
# Tests used:
# [1] = target: Lysosomal acid glucosylceramidase (Homo sapiens) (UniProt P04062); experiment: Glucocerebrosidase-p2 (AID 348; in the data active = potency below about 10 µM; also: potency is read from the fitted curve at half-maximal effect); conditions: purified GBA, blue fluorogenic substrate, 40 min
# Procedure, shortened: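 Compounds titrated from 0.6 nM upwards against 0.2 nM enzyme in pH 5.9 citric acid/KH2PO4, taurocholate, tween-20; blue fluorogenic substrate 80 uM, 40 min room temperature, stopped and read Ex 365/Em 440 for AC50.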
# [2] = AP1 Signaling Pathway (AID 357); conditions: ME-180 AP-1-bla reporter, EGF-induced, beta-lactamase ratio, 5 h; at 7.69 µM (top of the series) unless noted;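 also: ME-180 reporter cells stimulated with EGF at its EC50 level; % is scaled to controls: 0 for no effect and ±100 for the full control effect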
# Procedure, shortened: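 Read-out was the 460nm/530nm emission ratio (excitation 405nm) after CCF4 loading for 2.5 hours at room temperature. Cells carried an AP-1-driven beta-lactamase reporter, were stimulated with EC50 EGF plus compound for 5 hours, and AC50 values came from titrations.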
# [3] = NFAT Signaling Pathway (AID 444); conditions: Jurkat NFAT-bla M1, carbachol, beta-lactamase ratio, 5 h; at 7.69 µM (top of the series) unless noted;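 also: carbachol stimulus at about its EC50 of 1 µM final; % is scaled to controls: 0 for no effect and ±100 for the full control effect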
# Procedure, shortened: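 Jurkat cells with NFAT-driven β-lactamase reporter and co-expressed M1 receptor, stimulated with carbachol (final 1 uM, ~EC50), compound titration, 5 h at 37 °C. CCF4 loaded 1 h at RT; 460/530 nm ratio gave %activity and AC50.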
# [4] = Stat Signaling Pathway (AID 446); conditions: ME-180 SIE beta-lactamase reporter, IL-6 stimulated, 5 h; at 7.69 µM (top of the series) unless noted;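 also: ME-180 cervical cancer cells given 40 pM IL-6 alongside compound; SIE-controlled beta-lactamase reporter measured as 460/530 nm FRET emission ratio; % is scaled to controls: 0 for no effect and ±100 for the full control effect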
# Procedure, shortened: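 ME-180 cells carrying a SIE-driven beta-lactamase reporter are stimulated with 40 pM IL-6 for 5 h at 37C in the presence of compound. The 460/530 nm FRET substrate ratio is read after 2.5 h at RT. Data are normalised to 300 pM IL-6 and to 125 nM JAK inhibitor controls.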
# [5] = target: Glucocorticoid receptor (Homo sapiens) (UniProt P04150); experiment: GR-EFC Redistribution (AID 451; calls by dose curve; also: potency is read from the fitted curve at half-maximal effect); conditions: CHO-K1 GR-EFC translocation, beta-gal luminescence, 2 h
# Procedure, shortened: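 CHO-K1 cells expressing nuclear EA and GR-ED fragments of b-gal; compounds titrated up to 46 uM final, 2 h at 37 C. GR nuclear translocation read as complemented b-gal luminescence after 1 h RT detection.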
# [6] = target: Mitogen-activated protein kinase 10 (Mus musculus) (UniProt Q61831); experiment: JNK3 AlphaScreen Assay (AID 530); conditions: JNK3 lysate, c-Jun phosphorylation; series mostly up to 57.1 µM;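 also: kinase came from lysate of stimulated human HepG2 cells; signal reports phosphorylation of biotinylated GST-cJun 1-79 at Ser73 with 10 µM ATP; % is scaled to controls: 0 for no effect and ±100 for the full control effect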
# Procedure, shortened: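 qHTS format: compounds tested as titrations against IL-1beta/TNF-alpha-activated HepG2 lysate JNK3 with biotin-GST-cJun substrate and 10 uM ATP at room temperature. Loss of anti-phospho-cJun AlphaScreen signal indicates inhibition.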
# [7] = target: 3',5'-cyclic-AMP phosphodiesterase 4B (Homo sapiens) (UniProt Q07343); experiment: qHTS Assay for Inhibitors of PDE-IV (AID 607; active = well fitted activation curve with a large enough effect in the main read-out, with a control signal flat, not every such curve was filed as active; also: % of control where 0% means no effect); conditions: HEK293 ACTOne CNG channel cells, membrane potential fluorescence; series mostly up to 22.9 µM
# Procedure, shortened: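 HEK293 ACTOne cells with CNG channel (1000/well), endogenous PDE4; membrane potential dye, compounds up to 22.9 uM final. Fluorescence Ex 535/Em 590; RO 20-1724 (100 uM final) as reference.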
# [8] = qHTS Assay for Lipid Storage Modulators (AID 1519; calls by dose curve); conditions: Drosophila S3 cells, BODIPY lipid droplet/cell ratio, laser cytometry, cells loaded with oleic acid; for activity change, negative = inhibition: at 57.5 µM (top of the series)
# Procedure, shortened: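 Cells seeded at 5,000 per well were treated with compounds over a concentration series and loaded with oleic acid (400 uM, as added). Lipid droplet fluorescence (488 nm excitation, 500-530 nm channel) was read by laser-scanning cytometry and normalized to 20 uM Triacsin C.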
# [9] = Primary qHTS for small molecule stabilizers of the endoplasmic reticulum resident proteome: Secreted ER Calcium Modulated Protein (SERCaMP) assay (AID 1508630; active = well fitted curve in the direction sought with a large enough effect; an effect the other way counts as inactive or inconclusive; also: % is scaled to controls: 0 for no effect and ±100 for the full control effect); conditions: SH-SY5Y GLuc-SERCaMP (Gaussia luciferase released on ER calcium loss) secretion, thapsigargin, luminescence; series mostly up to 38.4 µM
# Procedure, shortened: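 GLuc-SERCaMP-expressing SH-SY5Y cells, pretreated 16 h with compound, are challenged with thapsigargin to empty ER calcium stores; after 4 h, coelenterazine is added directly to the medium and luminescence is imaged.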
# [10] = qHTS Assay for Identification of Small Molecule Agonists for Hypoxia Response Element Signaling Pathway (AID 914; active = well fitted activation curve with a large enough effect in the signal ratio, with a control signal flat, not every such curve was filed as active; the % refers to the signal ratio; also: % of control where 0% means no effect); conditions: ME-180 (cervical carcinoma) HRE-bla reporter, beta-lactamase ratio, CoCl2, 17 h; activation: stronger effect = higher value
# Procedure, shortened: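 HRE-bla ME-180 cells, overnight plating in Opti-MEM with 0.5% dialyzed FBS; cpd titration + EC50 CoCl2, 17 h, 37 degrees Celsius; CCF4 2.5 h RT; 460/530 nm ratio; AC50.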
# [11] = target: Cytochrome P450 3A4 (Homo sapiens) (UniProt P08684); experiment: qHTS Assay for Inhibitors and Substrates of Cytochrome P450 3A4 (AID 884; active = well fitted curve in the direction sought with a large enough effect; an effect the other way counts as inactive or inconclusive; also: % is scaled to controls: 0 for no effect and ±100 for the full control effect; nearly all actives have a fitted effect of over 50% in size); conditions: recombinant CYP3A4, Luciferin-PPXE luminescence; series mostly up to 57.1 µM
# Procedure, shortened: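 20 nM human CYP3A4 with 25 uM Luciferin-PPXE (at KM) in 200 mM KPO4, preincubated 10 min with compound; NADPH regeneration started a 60 min RT reaction. Luciferin detected by luminescence, normalized to 57 uM ketoconazole as full inhibition.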
# [12] = target: Cytochrome P450 3A4 (Homo sapiens) (UniProt P08684); experiment: qHTS Assay for Activators of Cytochrome P450 3A4 (AID 885; active = well fitted curve in the direction sought with a large enough effect; an effect the other way counts as inactive or inconclusive; also: nearly all actives have a fitted effect of over 65% in size; also: potency is read from the fitted curve at half-maximal effect); conditions: recombinant CYP3A4, Luciferin-PPXE luminescence, 60 min; series mostly up to 57.1 µM
# Procedure, shortened: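 Human CYP3A4 (20 nM) with Luciferin-PPXE at 25 uM (its KM) in 200 mM KPO4; 10 min compound preincubation, then NADPH regeneration and 60 min reaction at RT. Luciferin read by luminescence; normalized to 57 uM ketoconazole full inhibition.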
# [13] = target: Cytochrome P450 2D6 (Homo sapiens) (UniProt P10635); experiment: qHTS Assay for Inhibitors and Substrates of Cytochrome P450 2D6 (AID 891; active = well fitted curve in the direction sought with a large enough effect; an effect the other way counts as inactive or inconclusive; also: potency is read from the fitted curve at half-maximal effect; nearly all actives have a fitted effect of over 60% in size); conditions: recombinant CYP2D6, luciferin-ME EGE luminescence; series mostly up to 57.1 µM
# Procedure, shortened: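 Human CYP2D6 (5 nM) with 30 uM Luciferin-ME EGE (at Km) in 100 mM KPO4, compound preincubated 10 min, then NADPH regeneration system for 60 min at room temperature. Luciferin read by luminescence; normalized to 1.43 uM quinidine.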
# [14] = measured here: cell count channel max response
# [15] = measured here: lipid channel max response
# Cytochrome P450 3A4 (Homo sapiens), sequence (P08684 whole entry, looked up): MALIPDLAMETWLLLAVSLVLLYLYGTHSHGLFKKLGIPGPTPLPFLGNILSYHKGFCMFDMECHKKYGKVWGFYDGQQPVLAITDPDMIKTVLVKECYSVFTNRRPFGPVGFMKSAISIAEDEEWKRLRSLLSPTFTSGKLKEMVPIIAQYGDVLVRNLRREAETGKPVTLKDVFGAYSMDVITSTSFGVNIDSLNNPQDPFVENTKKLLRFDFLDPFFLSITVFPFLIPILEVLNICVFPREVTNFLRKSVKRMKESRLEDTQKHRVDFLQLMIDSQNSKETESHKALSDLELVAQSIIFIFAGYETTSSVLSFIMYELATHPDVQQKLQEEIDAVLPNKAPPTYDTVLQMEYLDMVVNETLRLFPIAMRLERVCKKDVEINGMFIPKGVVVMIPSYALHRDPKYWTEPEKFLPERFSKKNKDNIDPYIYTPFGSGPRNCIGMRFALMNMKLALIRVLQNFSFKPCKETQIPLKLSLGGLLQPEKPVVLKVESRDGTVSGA
# Glucocorticoid receptor (Homo sapiens), sequence (P04150 whole entry, looked up, the tested form may be a part): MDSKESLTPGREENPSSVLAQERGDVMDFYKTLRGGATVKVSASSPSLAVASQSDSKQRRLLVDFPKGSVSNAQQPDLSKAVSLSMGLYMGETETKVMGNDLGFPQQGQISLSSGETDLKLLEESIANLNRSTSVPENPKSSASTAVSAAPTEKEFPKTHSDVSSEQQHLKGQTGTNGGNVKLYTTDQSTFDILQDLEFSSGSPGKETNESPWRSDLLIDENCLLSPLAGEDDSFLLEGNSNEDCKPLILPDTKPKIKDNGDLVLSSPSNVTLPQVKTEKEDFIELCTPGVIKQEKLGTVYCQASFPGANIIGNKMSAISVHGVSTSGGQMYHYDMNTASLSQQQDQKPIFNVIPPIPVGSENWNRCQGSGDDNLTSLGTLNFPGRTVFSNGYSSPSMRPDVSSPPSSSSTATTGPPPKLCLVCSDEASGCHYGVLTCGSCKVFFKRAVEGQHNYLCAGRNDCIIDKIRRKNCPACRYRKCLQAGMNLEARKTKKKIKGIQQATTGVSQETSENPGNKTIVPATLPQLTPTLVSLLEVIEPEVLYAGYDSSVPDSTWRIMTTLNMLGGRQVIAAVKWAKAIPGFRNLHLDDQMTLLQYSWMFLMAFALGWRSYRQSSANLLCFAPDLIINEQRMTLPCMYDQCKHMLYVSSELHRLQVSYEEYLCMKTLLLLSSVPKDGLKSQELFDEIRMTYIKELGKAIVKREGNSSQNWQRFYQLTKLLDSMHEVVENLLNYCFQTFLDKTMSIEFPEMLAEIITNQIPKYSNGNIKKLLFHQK
# 3',5'-cyclic-AMP phosphodiesterase 4B (Homo sapiens), sequence (Q07343 whole entry, looked up): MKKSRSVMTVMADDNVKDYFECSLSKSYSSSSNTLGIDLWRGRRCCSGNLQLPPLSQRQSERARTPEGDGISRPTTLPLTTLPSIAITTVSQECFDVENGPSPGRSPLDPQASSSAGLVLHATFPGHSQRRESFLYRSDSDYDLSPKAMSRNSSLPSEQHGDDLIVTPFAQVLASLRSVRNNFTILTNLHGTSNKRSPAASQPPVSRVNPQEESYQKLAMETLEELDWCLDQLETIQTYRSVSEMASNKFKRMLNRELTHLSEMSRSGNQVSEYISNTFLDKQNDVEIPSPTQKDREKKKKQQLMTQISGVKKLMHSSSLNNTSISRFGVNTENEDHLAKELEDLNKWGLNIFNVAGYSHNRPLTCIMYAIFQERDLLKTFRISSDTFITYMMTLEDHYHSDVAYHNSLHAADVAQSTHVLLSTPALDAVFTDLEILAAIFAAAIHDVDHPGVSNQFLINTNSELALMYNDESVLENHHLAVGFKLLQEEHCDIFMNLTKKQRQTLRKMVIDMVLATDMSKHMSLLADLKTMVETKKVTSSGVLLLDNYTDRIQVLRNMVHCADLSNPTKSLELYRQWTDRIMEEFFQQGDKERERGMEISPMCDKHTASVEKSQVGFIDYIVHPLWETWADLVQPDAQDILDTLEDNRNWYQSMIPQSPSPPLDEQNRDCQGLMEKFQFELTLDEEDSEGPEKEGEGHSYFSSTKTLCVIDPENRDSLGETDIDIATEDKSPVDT
# Lysosomal acid glucosylceramidase (Homo sapiens), sequence (P04062 whole entry, looked up): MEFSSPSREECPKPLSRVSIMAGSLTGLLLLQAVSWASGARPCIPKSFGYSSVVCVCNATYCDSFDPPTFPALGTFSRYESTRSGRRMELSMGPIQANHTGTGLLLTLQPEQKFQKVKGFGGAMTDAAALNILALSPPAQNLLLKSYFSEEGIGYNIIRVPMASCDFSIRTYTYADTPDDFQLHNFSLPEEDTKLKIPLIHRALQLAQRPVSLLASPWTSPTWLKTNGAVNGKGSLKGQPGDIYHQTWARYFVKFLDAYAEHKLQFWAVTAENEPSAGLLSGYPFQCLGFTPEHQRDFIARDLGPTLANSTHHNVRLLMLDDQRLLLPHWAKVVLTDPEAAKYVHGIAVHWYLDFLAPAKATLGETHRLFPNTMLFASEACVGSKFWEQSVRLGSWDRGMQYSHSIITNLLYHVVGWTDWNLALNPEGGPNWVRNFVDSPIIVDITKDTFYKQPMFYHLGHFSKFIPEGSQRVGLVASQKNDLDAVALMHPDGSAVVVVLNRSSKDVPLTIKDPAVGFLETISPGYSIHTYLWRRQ
# Cytochrome P450 2D6 (Homo sapiens), sequence (P10635 whole entry, looked up): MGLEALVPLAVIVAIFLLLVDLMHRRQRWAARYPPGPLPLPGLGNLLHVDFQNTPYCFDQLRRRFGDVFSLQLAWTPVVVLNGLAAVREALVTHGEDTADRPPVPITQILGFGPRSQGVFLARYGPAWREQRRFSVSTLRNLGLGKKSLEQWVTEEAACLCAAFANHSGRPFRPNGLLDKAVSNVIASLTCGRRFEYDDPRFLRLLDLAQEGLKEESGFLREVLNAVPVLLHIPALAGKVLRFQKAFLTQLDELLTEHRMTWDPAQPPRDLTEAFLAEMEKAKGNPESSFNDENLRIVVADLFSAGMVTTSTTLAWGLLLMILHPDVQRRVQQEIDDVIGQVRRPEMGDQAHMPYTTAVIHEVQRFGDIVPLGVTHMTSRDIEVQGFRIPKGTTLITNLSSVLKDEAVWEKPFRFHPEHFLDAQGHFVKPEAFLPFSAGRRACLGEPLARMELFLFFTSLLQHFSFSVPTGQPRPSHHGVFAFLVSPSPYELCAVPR
SMILES,Potency [1],"activity change, negative = inhibition [2]","activity change, negative = inhibition [3]","activity, negative = inhibition [4]",Potency [5],Potency [6],Potency [7],"activity change, negative = inhibition [8]","max response [8, 14] [%]","max response [8, 15] [%]",outcome [9],activation [10],Potency [11],Potency [12],Potency [13]
O=C(c1cnccn1)N1CCC[C@@]2(CCN(Cc3ccccc3)C2)C1,> 11.4 µM (inactive),5.08% (inactive),6.26% (inactive),1.17% (inactive),> 46 µM (inactive),inactive,inactive,1.97% (inactive),8.78,13.2,inactive,,,,
COC(=O)N1CCC[C@@]2(CCN(Cc3cc(C(F)(F)F)cc(C(F)(F)F)c3)C2)C1,> 11.4 µM (inactive),-12.5% (inactive),9.2% (inactive),-8.1% (inactive),> 46 µM (inactive),inactive,inactive,-1.37% (inactive),12.3,14.8,inactive,,,,
COCC(=O)N1CCC2(CC1)CCN(C(=O)NC(C)C)CC2,> 11.4 µM (inactive),-2.26% (inactive),0.244% (inactive),6.66% (inactive),> 46 µM (inactive),inactive,inactive,0.579% (inactive),13.2,16.2,inactive,-5.43% (inactive),,,
COc1ccccc1CN1CC[C@@]2(CCCN(C(=O)c3cnccn3)C2)C1,> 11.4 µM (inactive),-0.652% (inactive),0.87% (inactive),9.03% (inactive),> 46 µM (inactive),inactive,inactive,3.53% (inactive),12.1,17.4,inactive,,,,
COCC(=O)N1CCC2(CCN(Cc3nccs3)CC2)CC1,> 11.4 µM (inactive),0.0953% (inactive),-2.93% (inactive),10% (inactive),> 46 µM (inactive),inactive,inactive,2.2% (inactive),9.94,16.3,inactive,14.8% (inactive),,,
O=C(c1cccc(F)c1)N1CCC2(CC1)CN(c1ncccn1)C2,> 11.4 µM (inactive),1.82% (inactive),-6.5% (inactive),-6.7% (inactive),> 46 µM (inactive),inactive,inactive,1.3% (inactive),1.53,3.53,inactive,,inactive,25.1 µM (active),
O=C(c1cc(C(F)(F)F)cc(C(F)(F)F)c1)N1CCC2(CC1)CCN(c1ccccc1)CC2,> 11.4 µM (inactive),24.2% (inactive),-4.75% (inactive),-7.04% (inactive),> 46 µM (inactive),inactive,inactive,-9.68% (inactive),10.5,0.292,inactive,,,,
COc1ccc(C(=O)N2CCC[C@@]3(CCN(CC(C)C)C3)C2)cc1,> 11.4 µM (inactive),-12.8% (inactive),-2.79% (inactive),-10.6% (inactive),> 46 µM (inactive),inactive,inactive,2.82% (inactive),8.22,13.2,inactive,,,inactive,
O=C(c1cnccn1)N1CCC[C@@]2(CCN(c3ccccn3)C2)C1,> 11.4 µM (inactive),7.84% (inactive),0.825% (inactive),0.945% (inactive),> 46 µM (inactive),inactive,inactive,3.99% (inactive),24.1,26.9,inactive,,,inactive,
Cc1noc(C)c1C(=O)N1CCC[C@@]2(CCN(C(=O)Nc3ccccc3)C2)C1,> 11.4 µM (inactive),-22.6% (inactive),19.8% (inactive),-2.21% (inactive),> 46 µM (inactive),inactive,inactive,3.24% (inactive),3.75,7.38,inactive,,,inactive,
O=C(c1csnn1)N1CCC2(CC1)CCN(c1cccc(-c3ccccc3)c1)CC2,> 11.4 µM (inactive),-21.7% (inactive),22.2% (inactive),-14.3% (inactive),> 46 µM (inactive),inactive,inactive,-6.94% (inactive),9.03,3.45,inactive,,,,
O=C(Nc1ccccc1)N1CC[C@@]2(CCCN(C(=O)c3ccncc3)C2)C1,> 11.4 µM (inactive),-15.8% (inactive),-4.67% (inactive),-5.93% (inactive),> 46 µM (inactive),inactive,inactive,1.5% (inactive),13.8,15.1,inactive,,,inactive,
COc1ccc(C(=O)N2CCC3(CC2)CCN(c2ccccc2)CC3)cc1,> 11.4 µM (inactive),-11.8% (inactive),1.53% (inactive),-8.92% (inactive),> 46 µM (inactive),inactive,inactive,4.37% (inactive),9.05,17.4,inactive,-13.6% (inactive),inactive,,
CC(C)NC(=O)N1CC2(CCN(C(=O)c3cc(C(F)(F)F)cc(C(F)(F)F)c3)CC2)C1,> 11.4 µM (inactive),-16.3% (inactive),6.43% (inactive),-11.9% (inactive),> 46 µM (inactive),inactive,inactive,0.828% (inactive),11,13.7,inactive,,,,0.251 µM (active)
